Calls of active or inactive are those of the source.

From PubChem BioAssay come the findings set out here.

Assay [1] has as its system Human papillomavirus type 1a protein E7 (residues 44-93). Put plainly: HPV1a E7 fragment binders on microarrays, primary screen, biochemical, small-molecule microarray, residues 44-93, 635 nm fluorescence (AID 1108).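 Also: E7 fragment applied at 1 µg/mL in TBST for 1 h at 4 C; score combines spot fluorescence with its signal to noise ratio.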 Conditions: small-molecule microarray binding, fluorescence 635 nm; higher = more signal.
Assay [2] is described as follows: modulators of HCV replicon luciferase signal, primary screen, HCV replication inhibitor project, Huh7 cells, luciferase reporter (AID 1109).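 Also: huh7 hepatoma cells harbouring a luciferase neomycin HCV replicon reporter; luciferase luminescence as measure of HCV replicon replication; test concentration not given here.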 Particulars: 48 h, higher = more signal. A general note: In antiviral work, replicon cells carry a viral genome segment that copies itself.
For assay [3], the target named is Left-right determination factor 2 (Homo sapiens) (UniProt O00292). The experiment in a line: LEFTY2 binders on small-molecule microarrays, primary screen, biochemical, small-molecule microarray, 635 nm fluorescence scan (AID 1110). Conditions: LEFTY2 binding, higher = more signal.
Sequence of Left-right determination factor 2 (Homo sapiens) (O00292 whole entry, looked up): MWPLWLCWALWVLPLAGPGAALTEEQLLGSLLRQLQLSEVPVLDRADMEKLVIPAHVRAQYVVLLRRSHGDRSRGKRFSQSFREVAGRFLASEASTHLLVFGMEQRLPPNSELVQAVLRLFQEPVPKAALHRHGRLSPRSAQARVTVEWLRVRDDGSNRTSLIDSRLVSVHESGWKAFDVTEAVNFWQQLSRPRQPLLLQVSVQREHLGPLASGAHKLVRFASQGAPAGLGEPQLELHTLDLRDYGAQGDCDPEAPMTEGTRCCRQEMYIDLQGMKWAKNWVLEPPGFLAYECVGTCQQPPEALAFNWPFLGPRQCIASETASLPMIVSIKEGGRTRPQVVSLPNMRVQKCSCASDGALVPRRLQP
The target of assay [4] is Calmodulin-1 (Homo sapiens) (UniProt P0DP23). The experiment in a line: CALM1 binders on microarrays, EGTA buffer, profiling panel, biochemical, small-molecule microarray, Cy5-labelled CALM1 (AID 1111).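 Also: labelled calmodulin applied in Tris saline Tween buffer holding calcium plus EGTA and DTT.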 Particulars: Cy5-CALM1 binding fluorescence, higher = more signal.
Assay [5] has the same target. Put plainly: calcium-bound CALM1 binders on microarrays, profiling panel, artefact control for SMM control-protein annotation, biochemical, small-molecule microarray, Cy5-labelled CALM1, plus calcium (AID 1112).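 Also: score merges spot fluorescence with signal to noise from triplicate slides.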 Conditions: Cy5-CALM1 binding fluorescence, higher = more signal.
Assay [6] can be described thus: small-molecule microarray binders of probe aWnt5a, primary screen, biochemical, biotinylated probe, 635/667 nm fluorescence (AID 1113).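 Also: score merges 667 nm fluorescence intensity with signal-to-noise per printed feature.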 Particulars: higher = more signal.
Assay [7] is described as follows: small-molecule microarray binders of probe aShh, primary screen, biochemical, biotinylated probe, 635/667 nm fluorescence (AID 1114).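 Also: probe is biotin-labelled aShh protein from a stem cell growth factor screen; measures binding of labelled protein to compounds printed on the slide; score merges feature fluorescence at 667 nm with signal-to-noise.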 Conditions: higher = more signal.
The nature of assay [8]: small-molecule microarray binders of probe aNog, primary screen, biochemical, biotinylated probe, 635/667 nm fluorescence (AID 1115).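 Also: probe is biotinylated aNog protein used at 0.15 µg/mL for 1 h at 4 C; z-score combines 667 nm fluorescence of each spot with its signal to noise.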 Conditions: higher = more signal.
Assay [9] has as its target Torsin-1A-interacting protein 1 (Homo sapiens) (UniProt Q5JTV8). Put plainly: LAP1 binders from COS7 cell lysate, primary screen, small-molecule microarray, 635/667 nm fluorescence (AID 1116). Conditions: COS7-hLAP1 lysate binding, 635 nm fluorescence, higher = more signal.
Assay [10] concerns the target Alpha-bungarotoxin (Bungarus multicinctus) (UniProt P60615). The experiment in a line: alpha-bungarotoxin binders on microarray, profiling panel, artefact control for SMM control protein annotation, biochemical, small-molecule microarray, Alexa647 label, 635/667 nm fluorescence (AID 1117). Particulars: alpha-BTX-A647 binding fluorescence, higher = more signal.
The target of another assay is Albumin (Bos taurus) (UniProt P02769). The experiment in a line: bovine serum albumin binders on microarray, profiling panel, artefact control for SMM control protein annotation, biochemical, small-molecule microarray, Alexa647 label, 635/667 nm fluorescence (AID 1118).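 Also: score merges 667 nm emission intensity and signal-to-noise per printed compound spot.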 Conditions: BSA-A647 binding, fluorescence 635 nm, higher = more signal.
Sequence of Albumin (Bos taurus) (P02769 whole entry, looked up): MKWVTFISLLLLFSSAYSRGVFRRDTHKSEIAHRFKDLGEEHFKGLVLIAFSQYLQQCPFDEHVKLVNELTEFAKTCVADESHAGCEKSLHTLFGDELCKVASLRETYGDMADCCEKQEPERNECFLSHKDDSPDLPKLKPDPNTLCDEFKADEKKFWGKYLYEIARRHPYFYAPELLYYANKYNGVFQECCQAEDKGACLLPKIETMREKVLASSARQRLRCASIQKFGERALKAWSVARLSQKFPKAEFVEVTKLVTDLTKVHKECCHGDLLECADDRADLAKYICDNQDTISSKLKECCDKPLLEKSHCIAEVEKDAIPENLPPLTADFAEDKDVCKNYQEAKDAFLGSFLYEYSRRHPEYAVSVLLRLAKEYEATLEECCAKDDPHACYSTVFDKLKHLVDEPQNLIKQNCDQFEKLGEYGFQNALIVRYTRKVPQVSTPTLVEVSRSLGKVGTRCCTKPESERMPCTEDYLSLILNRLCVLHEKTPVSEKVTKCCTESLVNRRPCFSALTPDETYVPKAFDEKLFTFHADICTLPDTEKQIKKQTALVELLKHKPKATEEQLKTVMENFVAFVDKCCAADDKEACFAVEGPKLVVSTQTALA
Assay [11] can be described thus: small-molecule microarray binders of probe aXIP, primary screen, biochemical, NeuroSMM set, 635/667 nm fluorescence (AID 1119).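 Also: probe is the protein aXip251-270 applied at 1 µg/mL to compound-printed slides; binding of probe to printed compounds measured as 667 nm fluorescence plus signal to noise.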 Conditions: higher = more signal, called active from +8 up or from −8 down.
Assay [12] in a line: small-molecule binders of probe aNOTCH3, primary screen, biochemical, small-molecule microarray, 635/667 nm fluorescence (AID 1120).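 Also: probe is a biotin-tagged antibody raised against NOTCH3 rather than NOTCH3 protein; score merges spot fluorescence near 667 nm with spot signal to noise.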 Particulars: higher = more signal.
Assay [13] can be described thus: small-molecule binders of probe aNOTCH2, primary screen, biochemical, small-molecule microarray, 635/667 nm fluorescence (AID 1121).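 Also: score merges feature fluorescence read at 667 nm with its signal to noise.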 Particulars: higher = more signal.
For assay [14], the target named is Carbonic anhydrase 2 (Homo sapiens) (UniProt P00918). The experiment in a line: CAII small-molecule binders, profiling panel, biochemical, small-molecule microarray, Alexa647-labelled CAII (AID 1122). Conditions: CAII-A647 binding fluorescence, higher = more signal.
A short description of assay [15]: COS7 lysate on small-molecule microarray, probe aHis, 635 nm (AID 1123).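 Also: z-score combines 667nm fluorescence intensity with signal-to-noise per printed compound spot.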 Particulars: COS7 cell lysate, fluorescence, higher = more signal.
The nature of assay [16]: compound binding in COS7 lysate, probe aLAP1, primary screen, cell lysate, small-molecule microarray (AID 1124).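 Also: lysate comes from COS7 cells expressing LAP1 and is applied at 0.3 µg/mL; score merges spot fluorescence near 667 nm with signal-to-noise over triplicate slides.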 Particulars: probe aLAP1, fluorescence, higher = more signal.
The test system of another assay is Sam68 (KHDRBS1). The experiment in a line: Sam68 small-molecule binders, primary screen, biochemical, small-molecule microarray, 635 nm fluorescence (AID 1125).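 Also: score merges 667 nm channel intensity with signal to noise over triplicate slides.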 Particulars: small-molecule microarray binding, higher = more signal.
For assay [17], the system named is Chordin-like protein 2 (CHRDL2). The experiment in a line: CHRDL2 small-molecule binders, primary screen, biochemical, small-molecule microarray, 635 nm fluorescence (AID 1126).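 Also: printed compound slides probed with Chrdl2 protein at 4 µg/mL for 1 h at 4 C; score merges 667 nm emission intensity with signal to noise over three replicate slides.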 Conditions: small-molecule microarray binding, fluorescence 635 nm; higher = more signal.
The target in assay [18] is Concanavalin-A (Canavalia ensiformis) (UniProt P02866). The experiment in a line: ConA small-molecule binders, primary screen, artefact control for SMM control protein annotation, biochemical, small-molecule microarray, Alexa647 label, 635 nm (AID 1127).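 Also: z combines 667 nm emission intensity with signal-to-noise across three replicate slides.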 Conditions: ConA-A647 binding fluorescence, higher = more signal.
Sequence of Concanavalin-A (Canavalia ensiformis) (P02866 whole entry, looked up): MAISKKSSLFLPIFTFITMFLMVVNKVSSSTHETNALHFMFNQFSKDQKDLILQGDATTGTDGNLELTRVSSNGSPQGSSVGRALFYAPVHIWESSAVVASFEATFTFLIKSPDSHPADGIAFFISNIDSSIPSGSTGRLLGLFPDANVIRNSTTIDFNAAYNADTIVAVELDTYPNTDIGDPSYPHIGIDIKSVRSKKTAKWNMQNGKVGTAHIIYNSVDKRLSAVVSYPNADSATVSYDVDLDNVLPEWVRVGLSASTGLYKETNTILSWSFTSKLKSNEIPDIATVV

Sequence of Alpha-bungarotoxin (Bungarus multicinctus) (P60615 whole entry, looked up): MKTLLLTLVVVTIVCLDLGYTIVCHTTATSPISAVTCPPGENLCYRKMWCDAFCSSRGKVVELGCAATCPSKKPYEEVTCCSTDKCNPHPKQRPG
Sequence of Torsin-1A-interacting protein 1 (Homo sapiens) (Q5JTV8 whole entry, looked up): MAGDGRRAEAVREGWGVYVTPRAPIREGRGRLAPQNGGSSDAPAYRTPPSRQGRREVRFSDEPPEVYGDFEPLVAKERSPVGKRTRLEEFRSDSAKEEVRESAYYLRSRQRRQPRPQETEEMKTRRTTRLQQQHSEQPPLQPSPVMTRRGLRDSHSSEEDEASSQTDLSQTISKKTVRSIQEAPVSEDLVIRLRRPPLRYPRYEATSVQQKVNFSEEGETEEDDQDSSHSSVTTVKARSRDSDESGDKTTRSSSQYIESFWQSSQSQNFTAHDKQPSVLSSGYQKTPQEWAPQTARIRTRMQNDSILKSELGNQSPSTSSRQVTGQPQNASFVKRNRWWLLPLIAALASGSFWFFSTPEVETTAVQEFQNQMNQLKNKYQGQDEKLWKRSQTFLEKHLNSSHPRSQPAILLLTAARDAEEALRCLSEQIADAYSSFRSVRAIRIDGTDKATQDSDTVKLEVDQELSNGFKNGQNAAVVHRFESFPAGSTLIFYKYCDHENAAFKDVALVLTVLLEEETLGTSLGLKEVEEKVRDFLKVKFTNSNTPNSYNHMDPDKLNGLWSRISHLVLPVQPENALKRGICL

As to `C=CCOc1ccc([C@@H]2CC=C(C(=O)OCC)[C@H](c3cccc(Br)c3)N2S(=O)(=O)c2ccc(C)cc2)cc1`, the composite z-score in [1] is -1.07; in assay [3] it was 0.179; in assay [4], 1.95; in assay [5], 0.943; in assay [6] it was -0.0944; in [7] it was -0.107. In addition, the composite z-score in assay [8] was -0.54; in assay [9], 0.644; in assay [10], 1.2; with Albumin (Bos taurus), 0.64; in assay [12], 0.032; in assay [13], -0.0784. The composite z-score is -0.125 in [14]; 0.491 in [15]; 0.11 in [16]; 0.099 in the assay with Sam68 (KHDRBS1); 0.314 in assay [17]; 0.709 in assay [18]. In [2], this compound registered a z-score of -1.12. The composite Z-score in assay [11] was 0.0809 (inactive).

As for `C[C@@H]1ON(c2ccccc2)[C@H](c2ccccc2)[C@H]1C(=O)N1C(=O)OC[C@H]1Cc1ccccc1`, the composite z-score in assay [1] is 1.06; in [3], 0.567; in assay [4], -0.137; in assay [5], -0.542; in [6], 0.765; in assay [7], -0.304. For the same compound, the composite z-score is -0.282 in [8]; 0.28 in assay [9]; 0.327 in [10]; 0.215 with Albumin (Bos taurus); -0.0057 in assay [12]; -0.14 in [13]. For the same compound, the composite z-score was 0.303 in assay [14]; 0.514 in assay [15]; -0.0985 in assay [16]; 0.885 with Sam68 (KHDRBS1); 0.447 in assay [17]; 0.603 in assay [18]. In [2], this compound yielded a z-score of -0.782. The composite Z-score in assay [11] is 0.477 (inactive).

Consider `COc1cccc(C)c1NC(=O)O[C@H]1[C@H](OC(=O)Nc2ccccc2)[C@H](OC(=O)Nc2ccccc2)[C@@H](OC)O[C@@H]1CO`, for which the composite z-score in [1] is 1.3; in [3] it was -0.183; in assay [4], 1.81; in assay [5] it was 0.645; in assay [6] it was 0.0775; in assay [7], 0.775. For the same compound, the composite z-score in assay [8] is -0.236; in assay [9] it was 0.0722; in assay [10], 1.3; with Albumin (Bos taurus), 0.958; in [12], -0.0647; in [13], 0.0564. The composite z-score in [14] is 0.54; in assay [15] it was 2.48; in [16], 0.25; in the assay with Sam68 (KHDRBS1) it was 1.34; in assay [17], -1.05; in assay [18], 1.17. In [2], the z-score was -2.96. Besides, the composite Z-score in [11] is -0.922 (inactive).

On to `COCCOC(=O)N1C(=O)[C@@]2(c3cc(C#CCNC(N)=O)ccc31)[C@H](C(=O)N1CCCCCCC1)[C@H]1C(=O)O[C@H](c3ccccc3)[C@H](c3ccccc3)N1[C@@H]2c1ccc(OCCO)cc1`, for which the composite z-score in assay [1] was 0.748; in assay [3] it was 0.277; in assay [4], 1.13; in assay [5], 0.801; in assay [6] it was 0.0075; in [7], -0.138. Also, the composite z-score was -0.118 in [8]; 0.263 in assay [9]; 1.09 in [10]; 0.27 in the assay with Albumin (Bos taurus); 0.331 in assay [12]; 0.0245 in [13]. Besides, the composite z-score in assay [14] turned out to be 0.244; in assay [15], 0.46; in assay [16], 1.32; in the assay on Sam68 (KHDRBS1) it was 0.653; in assay [17] it was 0.298; in assay [18], 0.979. For the same compound, in [2], the z-score is -0.431. Also, the composite Z-score in [11] was 0.32 (inactive).

Consider `CCCNC(=O)[C@@H]1c2ccccc2C(=O)N(CC23CC4CC(CC(C4)C2)C3)[C@H]1c1ccc(CO)cc1`, for which the composite z-score came out at 0.772 in [1]; 1.03 in assay [3]; 0.992 in assay [4]; 0.489 in assay [5]; 0.189 in assay [6]; 0.265 in assay [7]. Further, the composite z-score stood at 0.697 in [8]; 0.986 in [9]; 0.88 in assay [10]; 0.472 with Albumin (Bos taurus); 0.0702 in [12]; 0.0521 in [13]. The composite z-score in [14] came out at 0.395; in assay [15], 1.98; in [16], 0.12; in the assay on Sam68 (KHDRBS1) it was 1.29; in assay [17], 0.781; in assay [18], 1.09. In assay [2], this compound came in with a z-score of -1.15. Further, the composite Z-score in assay [11] was 0.39 (inactive).

With `CC(C)CCC[C@@H](C)[C@H]1CC[C@@]2(C)C3=C(CC[C@]12C)[C@@]1(C)CC[C@H](OC(=O)c2ccc(N)cc2)C(C)(C)C1CC3` (stereo not given in full), the composite z-score in assay [1] is 0.609; in assay [3], 1.2; in assay [4], -0.137; in [5], -0.674; in assay [6] it was -0.0545; in assay [7], 0.768. For the same compound, the composite z-score in assay [8] is -0.427; in assay [9], 0.282; in [10], 0.0506; in the assay with Albumin (Bos taurus), 0.0881; in assay [12], 0.0406; in [13], -0.207. Moreover, the composite z-score in assay [14] is 0.0778; in assay [15], -0.221; in assay [16], -0.252; with Sam68 (KHDRBS1) it was 0.401; in assay [17] it was 0.456; in [18] it was 0.462. The compound further came in with a z-score in assay [2] of 0.0533. For the same compound, in [11], the composite Z-score was -0.196 (inactive).
